Consider twelve compounds from PubChem BioAssay.

Records with an inconclusive call do not appear. The source made the active and inactive calls.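 The calls were made as follows, unless noted: active = viability loss from added drug above about 55%, and viability with drug at most 40%, in both replicates (limit read from the data, passing the limit was not always enough); inconclusive = both conditions met in only one replicate; inactive = neither replicate meets both conditions.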

Experiment [1] in a line: Her2 expression decrease, cell viability multiplex – SKBR3 breast tumor cells, AlphaScreen, ATP viability, primary screen (AID 461;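 active = Her2 level under about 52% in both replicate screens, with viability over 70% of control, limit read from the data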;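 as to Her2 level: lower value means less Her2 protein in the cells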;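 as to viability: percent of carrier control wells set as 100% viability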). Conditions: SKBR3 Her2 protein level, 18-24 h, measured here: SKBR3 viability, ATP luminescence, at 10 µM. For orientation: Alpha assays give light when donor and acceptor beads are brought close together.
Experiment [2] addresses Receptor tyrosine-protein kinase erbB-2 (Homo sapiens) (UniProt P04626). Described as above. The settings on record: 18-24 h, at 10 µM, stronger effect = lower value.
Experiment [3] in a line: reduced viability of SK-BR-3 breast cancer cells – cell-based, 24 h, human, pilot screen (AID 572;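 active = viability at or below 10% of carrier control in both of two separate runs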;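 also: compound exposure lasted between 18 and 24 h rather than exactly 24 h; 100% = carrier-treated control wells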). The settings on record: SK-BR-3 viability, CellTiter-Glo luminescence, at 10 µM, stronger effect = lower value. A general note: In ATP-based viability assays light output follows the ATP content of the culture.
Experiment [4] in a line: H69AR cell proliferation blockers – human, duplicate replicates, primary screen (AID 580;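 active = viability at or under a set limit in both replicates, limit being median viability minus 3 SD, cut at about 48% in these data, passing the limit was not always enough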;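 also: 100% = mean luminescence of untreated wells and 0% = no signal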). The settings on record: H69AR lung tumor cells viability, ATP luminescence, 72 h; at 10 µM; stronger effect = lower value.
Experiment [5] in a line: MRP1 drug-resistance reversers in H69AR cells – cell-based, doxorubicin co-treatment, pilot screen (AID 601). Conditions: CellTiter-Glo, 72 h, at 10 µM; for differential viability (reversal): stronger effect = higher value.
The nature of experiment [6]: yeast transport mutant growth inhibition pilot in 384-well plates, post-Golgi transport modulator project (AID 636; in the data active = inhibition above about 31%). Conditions: absorbance 615 nm, about 18 h, stronger effect = higher value.
The nature of experiment [7]: growth suppression of yeast trafficking mutant, preliminary HTS, modulators of trafficking downstream of Golgi apparatus project, 1536-format plate, OD 615 nm (AID 637; in the data active = inhibition above about 30%). Conditions: yeast transport mutant growth, absorbance 615 nm, 18 h; stronger effect = higher value.
A short description of experiment [8]: HUVEC growth inhibition – cell-based, human, primary screen (AID 575;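 active = viability at or below 30% in both replicate assays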;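 also: 100% = median of untreated cell wells with 0.1% DMSO on each plate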). The settings on record: HUVEC proliferation, CellTiter-Glo luminescence, 72 h; at 10 µM; stronger effect = lower value.
The nature of experiment [9]: S. cerevisiae growth inhibition in permissive medium (OD615), pilot counter-assay for S. cerevisiae lifespan shortening project, permissive growth control (AID 705;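 active = growth inhibition above 25% in both replicates, a cutoff set 3 SD above the mean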). Conditions: OD615, 24 h, at 10 µM, stronger effect = higher value.
Experiment [10] is described as follows: S. cerevisiae growth inhibition in restrictive medium, OD615, pilot screen, restrictive growth control, yeast lifespan reduction project (AID 706;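 active = growth inhibition above a set limit, 3 SD over mean compound inhibition, in both replicates, cut at about 43% in these data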;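 also: modified DeaD lifespan yeast strain shifted to restrictive glucose medium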). The settings on record: OD615, 48 h, at 10 µM, stronger effect = higher value.
A short description of experiment [11]: doxorubicin toxicity protection in MRP-1 cells – H69AR cells, CellTiter-Glo, duplicate, MRP-1 activator project, pilot screen (AID 807;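 active = viability increase at or above a cutoff of the median across tested compounds plus 3 SD, cut at about 8.5% in these data, passing the limit was not always enough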;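 also: compound pretreatment 18-22 h then 72 h combined with doxorubicin; 0% = doxorubicin alone and 100% = vehicle without doxorubicin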). The settings on record: H69AR viability with doxorubicin, CellTiter-Glo luminescence; at 10 µM; stronger effect = higher value.
Experiment [12] in a line: viability of HCT116 without oncogenic beta-catenin – human colon tumor cells, pilot screen (AID 823;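 active = cell viability at or below a set limit in both duplicate runs, the limit being the all-compound median minus 4 SD, cut at about 23% in these data, passing the limit was not always enough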;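 also: 0% = wells killed by 20 µM Hyamine and 100% = untreated DMSO cell wells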). Conditions: HCT116 beta-catenin knockout viability, CellTiter-Glo, 60 h; at 10 µM; stronger effect = lower value.
Experiment [13] in a line: viability of PTEN-null HCT116 cells – cell-based, HCT116 clonal line, CellTiter-Glo, pilot screen (AID 824;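 active = viability at or below 27.92% in each of two runs, the all-compound median minus 4 SD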;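 also: 0% = 20 µM Hyamine control and 100% = vehicle cell control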). The settings on record: HCT116 PTEN-deleted viability, 60 h, at 10 µM, stronger effect = lower value.
The nature of experiment [14]: RAM pathway blockade in budding yeast – dse1pr::URA3 reporter, 5-FOA selection, pilot screen (AID 869;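 active = inhibition over a set limit, the all-compound mean plus 3 SD, in both replicate runs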;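 also: 0% = DMSO wells with no growth and 100% = 10 µM 1-NA-PP1 with full growth; RAM network block rescues cells from 5-FOA so hits raise OD615 growth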). The settings on record: S. cerevisiae dse1pr::URA3 5-FOA growth, OD615, 2 d; at 10 µM; stronger effect = higher value; strain carries analog-sensitive mutant Cbk1 kinase.
[15] abbreviates: H69AR cells + 2 uM doxorubicin, measured here: viability with 2 uM doxorubicin, stronger effect = lower value.
[16] abbreviates: H69AR cells, compound alone cytotoxicity.

Sequence of Receptor tyrosine-protein kinase erbB-2 (Homo sapiens) (P04626 whole entry, looked up): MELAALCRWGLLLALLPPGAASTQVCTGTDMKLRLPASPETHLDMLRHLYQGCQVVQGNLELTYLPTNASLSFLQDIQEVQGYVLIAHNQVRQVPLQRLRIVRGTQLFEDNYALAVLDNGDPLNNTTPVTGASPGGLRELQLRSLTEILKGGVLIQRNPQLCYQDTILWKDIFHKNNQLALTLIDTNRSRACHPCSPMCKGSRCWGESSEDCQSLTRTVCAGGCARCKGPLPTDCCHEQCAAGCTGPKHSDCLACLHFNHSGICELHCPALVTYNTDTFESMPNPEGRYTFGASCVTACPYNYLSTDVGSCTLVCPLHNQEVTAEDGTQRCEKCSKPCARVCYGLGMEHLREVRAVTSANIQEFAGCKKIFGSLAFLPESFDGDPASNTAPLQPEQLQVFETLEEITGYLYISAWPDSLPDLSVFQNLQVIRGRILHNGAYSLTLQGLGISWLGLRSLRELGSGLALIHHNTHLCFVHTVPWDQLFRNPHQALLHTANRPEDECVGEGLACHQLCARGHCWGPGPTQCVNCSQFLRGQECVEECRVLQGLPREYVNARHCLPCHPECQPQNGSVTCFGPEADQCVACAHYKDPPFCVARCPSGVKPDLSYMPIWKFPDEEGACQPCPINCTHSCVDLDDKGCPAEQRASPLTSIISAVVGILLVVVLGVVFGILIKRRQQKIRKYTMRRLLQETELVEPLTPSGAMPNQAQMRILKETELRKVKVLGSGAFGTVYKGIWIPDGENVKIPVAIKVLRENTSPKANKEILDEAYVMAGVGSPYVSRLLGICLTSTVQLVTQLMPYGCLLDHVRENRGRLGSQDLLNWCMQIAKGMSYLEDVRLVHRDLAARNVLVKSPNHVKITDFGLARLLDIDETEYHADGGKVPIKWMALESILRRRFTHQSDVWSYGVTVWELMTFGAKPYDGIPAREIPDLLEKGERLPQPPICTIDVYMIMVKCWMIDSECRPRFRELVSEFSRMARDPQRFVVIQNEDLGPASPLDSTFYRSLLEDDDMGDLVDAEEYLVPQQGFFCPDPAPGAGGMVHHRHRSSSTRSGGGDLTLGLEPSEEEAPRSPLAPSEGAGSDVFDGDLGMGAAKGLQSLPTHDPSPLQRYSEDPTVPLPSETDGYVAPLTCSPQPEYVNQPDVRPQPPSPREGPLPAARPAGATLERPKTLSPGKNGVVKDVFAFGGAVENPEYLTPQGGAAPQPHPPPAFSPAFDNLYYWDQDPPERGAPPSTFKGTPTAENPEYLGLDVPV

Consider `COc1ccc(Cn2nnnc2C(c2cccnc2)N2CCN(c3ccc(O)cc3)CC2)cc1` (stereo not given), for which the viability (usually a read-out of living cells in per cent, often relative to untreated cells) in experiment [1] was 99.5%; in [3], 99.5% (inactive); in [4] it was 82.5% (inactive); in [5] (setting [15]) it was 93.2%; in experiment [5] (setting [16]), 82.5%. The Her2 level in [2] was 89.5% (inactive). Further, the differential viability (reversal) in [5] (H69AR cells + 2 uM doxorubicin) was -10.7% (inactive). The inhibition (as a rule, the change of the read-out against control, counted positive when it falls) is -6.4% (inactive) in experiment [6] and 4.19% (inactive) in [7].

On to `CCOC(=O)c1cc2sc(C)cc2n1CC(=O)NCc1ccc(F)cc1`, for which the viability was 65% in experiment [1]; 65% (inactive) in experiment [3]; 69.4% (inactive) in [4]; 52.3% in experiment [5] (setting [15]); 69.4% in [5] (setting [16]). The Her2 level in experiment [2] was 73% (inactive). For the same compound, the differential viability (reversal) in experiment [5] (H69AR cells + 2 uM doxorubicin) is 17.1% (inactive). In addition, the inhibition in experiment [6] is -6.32% (inactive); in experiment [7] it was -3% (inactive).

As to `COc1ccccc1NC(=O)Cn1nnc(-c2ccccc2NC(=O)c2ccco2)n1`, the viability in experiment [1] is 91.5%; in [3] it was 91.5% (inactive); in experiment [4], 6.73% (active); in experiment [5] (setting [15]), 10.9%; in [5] (setting [16]) it was 6.73%. Besides, the Her2 level in experiment [2] was 72.5% (inactive). The differential viability (reversal) in experiment [5] (H69AR cells + 2 uM doxorubicin) was -4.18% (inactive). The figures for the inhibition in experiment [6] and in [7] were -5.41% (inactive) and 0.66% (inactive), respectively.

As to `COc1cccc(-c2cc3nc4c(c(N5CCC6(CC5)OCCO6)n3n2)CCCC4)c1`, the viability in experiment [1] was 124%; in [3], 124% (inactive); in experiment [4], 58.5% (inactive); in [5] (setting [15]), 61.9%; in [5] (setting [16]), 58.5%. Further, the Her2 level in [2] is 67.5% (inactive). Moreover, the differential viability (reversal) in experiment [5] (H69AR cells + 2 uM doxorubicin) is -3.45% (inactive). The inhibition in experiment [6] is 35.3% (active); in [7], 21.6% (inactive).

Take `CC1CCc2nc(NC(=O)CN3CCN(Cc4ccc5c(c4)OCO5)CC3)sc2C1` (stereo not given): the viability in experiment [1] was 90.5%; in experiment [3], 90.5% (inactive); in experiment [4], 87.8% (inactive); in [5] (setting [15]), 73.5%; in experiment [5] (setting [16]), 87.8%. Besides, the Her2 level in [2] is 77.5% (inactive). In addition, the differential viability (reversal) in experiment [5] (H69AR cells + 2 uM doxorubicin) was 14.3% (inactive). Besides, the figures for the inhibition in [6] and in experiment [7] were -0.66% (inactive) and 2.1% (inactive), respectively.

Turning to `Oc1c(Cl)cc(Cl)c2c1NCCC2`, the viability in experiment [1] was 71.5%; in [3] it was 71.5% (inactive); in experiment [4], 68.8% (inactive); in [5] (setting [15]), 80.7%; in experiment [5] (setting [16]), 68.8%. For the same compound, the Her2 level in experiment [2] was 65% (inactive). The differential viability (reversal) in experiment [5] (H69AR cells + 2 uM doxorubicin) is -11.9% (inactive). Moreover, the inhibition in experiment [6] was -2.63% (inactive); in experiment [7], -2.7% (inactive).

On to `CCOC(=O)Nc1ccc(NS(=O)(=O)c2ccc(C)cc2)cc1`, for which the viability in experiment [3] is 72% (inactive); in [8] it was 86.6% (inactive); in experiment [4], 83.7% (inactive); in experiment [5] (setting [15]), 96.1%; in experiment [5] (setting [16]), 83.7%. Also, the differential viability (reversal) in experiment [5] (H69AR cells + 2 uM doxorubicin) is -12.3% (inactive). Moreover, the inhibition is 1.92% (inactive) in experiment [6] and -7.42% (inactive) in experiment [7].

Consider `COc1cc(C)nc(N2CCCC(C(=O)Nc3cccc(Cl)c3Cl)C2)n1` (stereo not given), for which the viability in experiment [1] was 71%; in [3], 71% (inactive); in [5] (setting [15]), 58.3%; in [5] (setting [16]), 56.4%. Also, the Her2 level in [2] was 62.5% (inactive). Also, the differential viability (reversal) in experiment [5] (H69AR cells + 2 uM doxorubicin) is -1.86% (inactive). Also, the inhibition is 0.39% (inactive) in [6] and -10.2% (inactive) in experiment [7].

On to `O=C(NC1CCCC1)C(c1cccs1)N(C(=O)c1ccno1)c1ccccc1` (stereo not given), for which the viability in experiment [1] was 57.5%; in experiment [8], 95.2% (inactive); in experiment [4], 91.2% (inactive); in [5] (setting [15]) it was 85.1%; in experiment [5] (setting [16]) it was 91.2%. The Her2 level in [2] was 92% (inactive). Besides, in [5] (H69AR cells + 2 uM doxorubicin), the differential viability (reversal) is 6.13% (inactive). Moreover, the inhibition in [6] was -3.78% (inactive); in experiment [7], 5.08% (inactive).

In the case of `CC1=C(C(=O)OCC(C)C)C(c2cc3c(cc2Br)OCO3)NC(=O)N1C` (stereo not given), the viability was 99% in experiment [1]; 99% (inactive) in experiment [3]; 88.9% (inactive) in [4]; 101% in experiment [5] (setting [15]); 88.9% in experiment [5] (setting [16]); 81.2% (inactive) in experiment [12]. Moreover, in experiment [13], the viability was 68.4% (inactive). Also, the Her2 level in [2] is 75% (inactive). In addition, the differential viability (reversal) in [5] (H69AR cells + 2 uM doxorubicin) is -12.5% (inactive). The inhibition in [6] is -1.82% (inactive); in [7], -3.83% (inactive); in experiment [14], -0.395% (inactive). Also, the values for the growth inhibition in experiment [9] and in [10] were 0.885% (inactive) and -13.9% (inactive), respectively. For the same compound, in experiment [11], the viability increase is -2.54% (inactive).

On to `CCCc1cc(-n2ccnc2)n2c(nc3ccccc32)c1C#N`, for which the viability in experiment [1] is 89.5%; in experiment [3] it was 89.5% (inactive); in experiment [5] (setting [15]), 55.8%; in experiment [5] (setting [16]), 45.8%. Further, the Her2 level in experiment [2] was 74% (inactive). The differential viability (reversal) in experiment [5] (H69AR cells + 2 uM doxorubicin) is -10.1% (inactive). Moreover, the values for the inhibition in experiment [6] and in [7] were -3.92% (inactive) and 2.06% (inactive), respectively.

Consider `CCc1nnc(NC(=O)CSc2nnc(-c3cc4ccccc4cc3O)n2CC)s1`, for which the viability in [3] was 84% (inactive); in [8], 78.4% (inactive); in [4], 90.1% (inactive); in [5] (setting [15]), 89.1%; in experiment [5] (setting [16]) it was 90.1%. For the same compound, the differential viability (reversal) in experiment [5] (H69AR cells + 2 uM doxorubicin) was 1.08% (inactive). Besides, the values for the inhibition in experiment [6] and in experiment [7] were -1.95% (inactive) and -3.28% (inactive), respectively.
